In the library only some 3.1% were active in any assay of this set; here they are far more common.
dFosB act: enhances mouse delta FosB homodimer DNA binding. purified delta FosB, TAMRA-CDK5 oligo fluorescence polarization; percent of positive-control signal above neutral wells. activation, % at 25 µM. 340,000 compounds, 0.99% hits. P13346. AID 493131;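 active means mean activation above about 17%, with every replicate also reaching it, limit read from the data, passing the limit was not always enough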
RAD54 branch: blocks human RAD54 Holliday junction branch migration. Q92698. FAM/BHQ fluorescence. inhibition, % at 10.4 µM. 360,000 compounds, 0.14% hits. AID 602329;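 active means mean normalized replicate activity at least 40 and at least half of replicates scoring 40 or more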;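 further: 0% = median of neutral control wells and 100% = median of positive control wells; inhibitors cause a drop in the FAM fluorescence signal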
INS-1E GSIS act: primary screen for activators of insulin secretion dependent on glucose, INS-1E cells, GLuc reporter luminescence; AID 743287; 370,000 compounds, 0.61% hits; activation, % at 16.6 µM; INS-1E GLuc reporter insulin secretion, 2-3 h;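 active means lowest replicate activation of at least 40%, so every replicate reaches that level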;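 further: 0% = median of neutral control wells and 100% = median of IBMX positive control wells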
AF4-AF9 inh: MLL-AF4/AF9 protein interaction inhibition; P42568; AlphaScreen, biotin-AF4 peptide binding to FLAG-AF9; inhibition, % at 10 µM; 350,000 compounds, 0.47% hits;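 active means every replicate reaching a set inhibition limit, whatever the replicate mean, cut at about 25% in these data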;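 further: 0% = plate neutral control median and 100% = total signal loss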
Target sequence (P42568 whole entry, looked up): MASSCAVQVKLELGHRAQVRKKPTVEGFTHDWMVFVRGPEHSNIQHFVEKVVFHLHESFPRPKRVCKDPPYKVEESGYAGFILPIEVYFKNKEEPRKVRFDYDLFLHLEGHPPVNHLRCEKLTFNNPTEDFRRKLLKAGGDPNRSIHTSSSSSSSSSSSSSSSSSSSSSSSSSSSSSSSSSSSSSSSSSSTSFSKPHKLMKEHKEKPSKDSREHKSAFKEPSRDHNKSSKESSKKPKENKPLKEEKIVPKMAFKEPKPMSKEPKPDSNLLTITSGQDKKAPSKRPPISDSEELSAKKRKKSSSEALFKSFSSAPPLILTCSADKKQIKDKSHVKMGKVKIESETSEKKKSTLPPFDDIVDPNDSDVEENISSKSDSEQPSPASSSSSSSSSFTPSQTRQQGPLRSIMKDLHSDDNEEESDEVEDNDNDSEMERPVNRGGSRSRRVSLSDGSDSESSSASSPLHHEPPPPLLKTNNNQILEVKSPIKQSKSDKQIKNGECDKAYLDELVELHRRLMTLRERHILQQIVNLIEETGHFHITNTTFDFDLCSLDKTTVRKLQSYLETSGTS
RAD52 inh: inhibitors of human RAD52 DNA annealing; recombinant RAD52 DNA annealing, FRET fluorescence; inhibition, % at 18.7 µM; 360,000 compounds, 0.46% hits;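 active means every replicate showing at least 50% inhibition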
DENV2 CPE: inhibitors of DENV2 cytopathic effect. DENV2-infected cells, cytopathic effect rescue, plate reader. CPE inhibition, % at 9.99 µM. 350,000 compounds, 1.7% hits. AID 651640; in the data active means CPE inhibition above about 20%, passing the limit was not always enough; tested in BHK-21 cells;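 further: 0% = median of neutral control wells and 100% = median of positive control wells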
Numbers without * were called inactive; ? = inconclusive; / = not tested or not shown; ! = not confirmed by another sample.

SMILES | dFosB act | RAD54 branch | INS-1E GSIS act | AF4-AF9 inh | RAD52 inh | DENV2 CPE
Cc1cc2oc(=O)cc(CN3CCN(C/C=C/c4ccccc4)CC3)c2cc1O | 24.6* | 17.9 | / | / | / | /
CCOC(=O)c1cc(CC)sc1NC(=O)COC(=O)c1cnccn1 | 6.6 | 3.8 | 69.4* | -0.8 | -5.4 | 6.0
C[C@@H]1CN([C@H](C)CO)C(=O)c2cc(C#CCN(C)C)cnc2O[C@@H]1CN(C)Cc1cccc(C(=O)O)c1 | / | -3.7 | -4.0 | -1.0 | / | /
COc1cc(OC)c2c3c(c(C4CCCCC4)nc2c1)CCC3 | 5.7 | 2.7 | 266.3* | / | -11.2 | 0.0
Cc1noc(C)c1S(=O)(=O)Nc1cccc2c1O[C@H](CN(C)CC1CCCCC1)[C@H](C)CN([C@H](C)CO)C2=O | / | -0.9 | 4.4 | -2.9 | -9.0 | -4.4
CCN1[C@@H]2Cn3c(ccc(-c4ccncc4)c3=O)[C@H]1[C@@H](C(=O)NCc1ccccc1)[C@@H]2CO | / | -7.9 | 5.2 | -16.8 | -3.3 | 0.6
COc1ccc(NC(=O)N(C)C[C@@H]2Oc3c(NC(=O)Nc4ccc(F)cc4)cccc3C(=O)N([C@@H](C)CO)C[C@H]2C)cc1 | / | -8.3 | -6.6 | -0.8 | 5.8 | 34.4*
COc1ccc(C2CC(c3ccc(C)o3)=NN2C(C)=O)cc1 (stereo not drawn) | -16.0 | / | 20.9 | 2.5 | -12.0 | 34.2*
CCNC(=O)C(=O)NCC1OCCCN1S(=O)(=O)c1ccc(F)cc1C (stereo not drawn) | -14.4 | 0.2 | -13.9 | -6.0 | 2.3 | 4.4
CC(C)NC(=O)Nc1cccc2c1O[C@H](CN(C)C(=O)Nc1ccccc1)[C@H](C)CN([C@H](C)CO)C2=O | / | -3.2 | -2.6 | -3.0 | -4.7 | 42.4*
COc1ccc(C(=O)Nc2ccc3c(c2)C(=O)N(C)C[C@H](OC)[C@H](C)CN[C@@H](C)CO3)cc1 | / | 0.0 | -11.3 | -1.6 | 1.5 | 14.0
Cc1ccccc1CN1CCN(CC(=O)NC(C)c2ccccc2)CC1 (stereo not drawn) | 3.7 | -7.0 | -3.3 | 1.2 | -8.9 | 27.2*
COc1ccccc1N1CCN(C(=O)c2noc(C)c2[N+](=O)[O-])CC1 | -7.0 | 2.7 | 56.9* | -2.8 | -8.0 | -3.1
CC(C)(C)C1CCC(=NNc2nc3ccccc3[nH]2)CC1 (stereo not drawn) | -5.2 | / | -23.1 | 10.4 | -4.6 | ?
COc1ccc(S(=O)(=O)Nc2ccc3c(c2)C(=O)N([C@H](C)CO)C[C@H](C)[C@@H](CN(C)Cc2ccc4c(c2)OCO4)OCCCC[C@H](C)O3)cc1 | / | 4.6 | -4.1 | 2.0 | 6.9 | 29.9*
O=C(Nc1cccc(O)c1)c1cccc(S(=O)(=O)N2CCCC2)c1 | 2.8 | 5.6 | 1.0 | / | / | /
O=C(c1ccc([N+](=O)[O-])o1)N1CCN(c2nc3c(Cl)cccc3s2)CC1 | -8.2 | / | -30.4 | -3.5 | -2.5 | -1.5
CN(C)CCCn1c(=O)n(C2CCCCC2)c(=O)c2c3c(sc21)CCCCC3 | 3.6 | 14.6 | -36.0 | 27.8* | 18.9 | 10.2
NC(=O)c1cc(Cc2ccccc2)sc1NC(=O)c1ccco1 | 75.2* | 10.9 | 15.6 | -13.1 | -21.3 | -2.9
C/C=C/c1cnc2c(c1)C(=O)N([C@H](C)CO)C[C@@H](C)[C@H](CN(C)Cc1cncnc1)O2 | / | 0.0 | 2.1 | -13.6 | 14.5 | -2.1
Cc1noc(C)c1NC(=O)N(C)C[C@@H]1Oc2c(NS(=O)(=O)c3cn(C)cn3)cccc2C(=O)N([C@@H](C)CO)C[C@H]1C | / | -2.4 | -5.8 | -3.7 | -7.2 | -4.3
CCOC(=O)Nc1ccc2c(c1)Sc1ccccc1N2C(=O)CCN1CCOCC1 | -2.9 | 7.4 | 107.3* | / | / | /
O=C(Cc1ccccn1)N[C@H]1CC[C@H](CCn2cc(-c3ccc(F)cc3)nn2)O[C@@H]1CO | / | / | -12.7 | -2.9 | 4.4 | -10.5
Cc1c(Cl)cccc1NC(=O)CNC(=O)C1CC(=O)N(C2CCCC2)C1 (stereo not drawn) | -0.5 | 4.3 | 30.4 | 4.1 | -14.1 | 87.8*
C[C@@H]1CCCCO[C@H](CN(C)C(=O)Cc2ccccc2)[C@H](C)CN([C@H](C)CO)C(=O)c2cc(NS(=O)(=O)c3ccc(Cl)cc3)ccc2O1 | / | 10.2 | -23.9 | -2.0 | -4.8 | 0.5
SMILES | dFosB act | RAD54 branch | INS-1E GSIS act | AF4-AF9 inh | RAD52 inh | DENV2 CPE
Cc1noc(C)c1NC(=O)Nc1ccc2c(c1)CC(=O)N([C@@H](C)CO)C[C@H](C)[C@@H](CN(C)C(=O)Nc1ccccc1)O2 | / | 2.1 | 21.4 | -2.0 | -7.6 | 83.0*
CCc1ccc2oc(C(=O)Nc3nonc3C)c(C)c2c1 | 2.8 | 0.5 | 3.6 | -10.5 | -8.9 | -0.5
C[C@@H]1CN([C@H](C)CO)S(=O)(=O)c2ccc(Br)cc2O[C@@H]1CN(C)C(=O)CN1CCOCC1 | / | 12.7 | 17.4 | -4.8 | -14.6 | 55.4*!
CCOCCCn1c(=N)c(S(=O)(=O)c2ccccc2)cc2c(=O)n3cc(C)ccc3nc21 | -10.3 | -1.1 | 6.4 | 25.9* | -107.8 | -5.5
Cc1cccc(S(=O)(=O)N2CC[C@@H]3[C@H]2c2cc(-c4ccccc4F)ccc2N[C@@H]3CO)c1 | / | 9.1 | 4.4 | / | / | 40.0*
C[C@H](CO)N1C[C@H](C)[C@@H](CN(C)C(=O)NC2CCCCC2)Oc2ccc(NC(=O)CCC(F)(F)F)cc2CC1=O | / | -4.9 | 12.9 | 0.7 | 7.8 | 31.9*
C[C@@H]1CCCCO[C@@H](CN(C)Cc2ccccc2)[C@H](C)CN([C@H](C)CO)C(=O)c2cc(NC(=O)Nc3ccc4c(c3)OCO4)ccc2O1 | / | -3.2 | -18.3 | 30.9* | 11.6 | -1.7
COc1ccccc1-c1cnc2c(c1)C(=O)N([C@H](C)CO)C[C@H](C)[C@H](CN(C)CC1CCOCC1)O2 | / | 3.0 | 13.5 | -2.4 | -6.9 | 2.4
COc1cc(F)cc(C2=CC(=O)C[C@H](c3ccc(F)cc3)C2)c1 | 4.2 | 9.8 | 15.1 | / | -0.2 | 25.9*
CCCCc1c(-c2ccccc2OC)ncn1CCc1ccc(OC)cc1 | / | / | 1.2 | 19.1 | 6.4 | 4.4

Assay outcomes as filed in PubChem.
